# NPR1 antag: antagonists of human natriuretic peptide receptor Npr1. P16066. HEK293 hNpr1 GloSensor cGMP, ANP-stimulated luminescence. Potency, µM (highest dose often 46.3 µM), without a hit: at the highest dose activity change, negative = inhibition, actives largely listed as inhibitors. 76,000 tested, 1.6% active. AID 1347048; calls by dose curve; also: nearly all actives have a fitted effect of over 60% in size
#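 HEK293 cells stably expressing human Npr1 and cGMP GloSensor pGS-40F, loaded 2 h with 2% GloSensor reagent, given compound 30 min at room temperature. Luminescence read before and 20 min after 0.1 nM hNppA.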
# HEK cytotox: kills HEK 293 cells. HEK 293 viability, ATP luminescence (CellTiter-Glo), 48-72 h. Potency, µM (doses to about 115 µM), for inactives: at the highest dose activity change, negative = cytotoxicity, most hits filed as inhibitors. 94,000 tested, 6.6% active; also: nearly all actives have a fitted effect of over 60% in size
#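 Pintool-delivered compounds were incubated with HEK 293 cells (250 cells/well) at 37 degree Celsius for 48 or 72 hr. ATP-dependent luminescence (CellTiter-Glo) then reported remaining viable cells.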
# SNCA expr inhib: reduces expression of the alpha-synuclein gene. HEK-293 SNCA-luciferase knock-in, luminescence, 24 h. Potency, µM (highest dose often 57.2 µM), without a hit: top-dose activity change, negative = inhibition, actives largely listed as inhibitors. 140,000 tested, 0.17% active. AID 1671194;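 also: plate controls were DMSO cells for no effect and cell-free wells for full effect; nearly all actives have a fitted effect of over 45% in size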
# NIH3T3 tox: cytotoxic compounds in NIH 3T3 cells | NIH 3T3 viability, CellTiter-Glo ATP luminescence, 48-72 h | Potency, µM (titrated, usually from 96.7 µM), for inactives: top-dose activity change, negative = cytotoxicity, usual class: inhibitors | 94,000 tested, 4.3% active | AID 1345082; also: nearly all actives have a fitted effect of over 55% in size
#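 Mouse fibroblast NIH 3T3 cells, 400 per well, received compound via pintool and were incubated for 48 or 72 hr prior to CellTiter-Glo ATP luminescence measurement.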
# FLuc inh: inhibitors of firefly (Photinus pyralis) luciferase; P08659; purified P. pyralis luciferase, luminescence, biochemical; Potency, µM (titrated, usually from 115 µM), most hits filed as inhibitors; 76,000 tested, 2.5% active; also: nearly all actives have a fitted effect of over 65% in size
# Target sequence (P08659 whole entry, looked up): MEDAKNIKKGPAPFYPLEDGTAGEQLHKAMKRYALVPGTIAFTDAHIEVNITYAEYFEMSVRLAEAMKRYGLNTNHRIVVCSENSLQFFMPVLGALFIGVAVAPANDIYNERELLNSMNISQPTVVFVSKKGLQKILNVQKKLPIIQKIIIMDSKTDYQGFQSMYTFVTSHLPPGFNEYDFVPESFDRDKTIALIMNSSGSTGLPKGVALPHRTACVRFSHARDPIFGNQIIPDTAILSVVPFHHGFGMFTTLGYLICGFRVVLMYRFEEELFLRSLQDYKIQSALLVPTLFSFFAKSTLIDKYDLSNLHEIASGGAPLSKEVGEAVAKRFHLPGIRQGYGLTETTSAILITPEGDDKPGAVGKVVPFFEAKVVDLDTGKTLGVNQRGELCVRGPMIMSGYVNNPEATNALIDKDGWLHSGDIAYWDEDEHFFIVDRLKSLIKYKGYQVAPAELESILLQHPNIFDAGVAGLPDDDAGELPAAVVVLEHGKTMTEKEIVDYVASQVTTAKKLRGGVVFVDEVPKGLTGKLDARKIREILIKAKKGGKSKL
#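 Biochemical qHTS: compound (6-point titration) added to 10uM D-luciferin plus 10uM ATP in Tris acetate pH 7.5 buffer with Mg, Tween-20 and BSA, then purified enzyme at 10nM; light output imaged.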
# HEK293 viab: cell viability loss counter-screen | HEK-293-SNCA-luc viability, GF-AFC fluorescence, 24 h | Potency, µM (doses to about 57.1 µM), for inactives: at the top dose activity change, negative = cytotoxicity, actives largely listed as cytotoxic | 150,000 tested, 0.12% active;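 also: 0% = DMSO-treated cells and -100% = medium-only wells without cells; nearly all actives have a fitted effect of over 30% in size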
#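 HEK-293-SNCA-luc cells (1500/well) plated 24 h, then exposed 24 h to a dilution series; GF-AFC added 30 min at 37C, fluorescence 405/540 nm; normalised to medium-only and DMSO wells, Hill fit.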
# Starred values were filed as active, the others as inactive; i = inactive; u = inconclusive; x = no result given; [ ] = remark or other dose. An excerpt weighted towards active compounds, which were near 7.2% of everything screened. Unless noted, calls follow the shape of the dose curve; as a rule, active = well fitted curve in the direction sought with a large enough effect; inconclusive = small, poorly fitted or top-dose-only effect, or another doubt; inactive = no such curve, though single readings can be large; an effect the other way counts as inactive or inconclusive. Unless noted, % is scaled to controls: 0 for no effect and ±100 for the full control effect; potency is read from the fitted curve at half-maximal effect.
SMILES,NPR1 antag,HEK cytotox,SNCA expr inhib,NIH3T3 tox,FLuc inh,HEK293 viab
COCCNC(=O)c1ccc2c(c1)N(C)C(CC(=O)N1CCNC(=O)C1)CO2 (configuration not stated),5%,-22%,-15%,-5%,i,13%
CCNC(=O)c1ccc2c(c1)OCCN(c1cccc(OC(F)(F)F)c1)C2,-29%[70.6 µM],u,3%[87.6 µM],u,i,-2%[87.6 µM]
O=[N+]([O-])c1cc(-c2nc(-c3ccccc3)no2)ccc1N1CCCCC1,x,x,10µM*,x,x,7%
O=C(CN1C(=O)COc2ccc(C(=O)COc3ccc(Cl)cc3F)cc21)NC1CCCCC1,3%,28µM*,u,u,i,-32%
CC(=O)N1CCN(c2ncnc3c2CN(c2ccccc2C)C(=O)CN3C)CC1,-11%,-9%,18%,-20%,i,-5%
O=C(Cc1ccccc1Cl)N1CCC(Cc2nc(-c3ccccc3)no2)CC1,u,u,-3%,u,i,11%
O=C(Cc1ccc(F)cc1)N1CCC2(CC1)Cc1ccccc1NC2=O,u,0%,-16%,-7%,i,-17%
CC1=C[C@@H](CN2CCC(O)CC2)[C@H](C(C)C)C[C@H]1Cc1nnc(-c2ccc(N(C)C)cc2)o1,5%,u,-29%,40µM*,i,-22%
Cc1ccc([S+](=O)([O-])NC2CCCN(c3ccc4nnc(-c5ccccc5)n4n3)C2)cc1 (configuration not stated),x,25µM*,x,u,x,x
Fc1cccc(-c2cnc(Nc3cccnc3)c3c2CCO3)c1,5%[70.6 µM],u,100%[87.6 µM],u,i,-11%[87.6 µM]
CCNC(=O)C12CCCC=C1N(C1CCCC1)C(=O)CC2 (configuration not stated),-6%,4%,113%,-13%,40µM*,-5%
Cn1cccc1CN1CCC2(CC1)CC(=O)c1ccc(Cl)cc1O2,-12%[70.6 µM],45µM*,48%[87.6 µM],u,u,-18%[87.6 µM]
CN(C)C[C@@H]1CN(Cc2ccccn2)C[C@H]1NS(=O)(=O)Cc1ccccc1,2%,-1%,-15%,2%,i,3%
CCC(CC)NC(=O)CCC1CCN(C(=O)c2ccccc2Cl)CC1,-4%,u,49%,-2%,40µM*,-5%
Cn1c2c(c3cc(F)ccc31)CN(C(=O)Nc1ccc(Cl)cc1Cl)CC2,-13%,u,-19%,u,i,-6%
CSc1ccc(-c2cccc(C(=O)NCCN[S+](=O)([O-])c3ccc(C)cc3)c2)cc1,x,40µM*,u,u,x,-4%[12.5 µM]
Cc1nnc(C2CCCCCN2S(=O)(=O)c2cccnc2)o1 (configuration not stated),0%,2%,20%,-13%,i,16%
CCCN1CCN(C(=O)C2(c3ccc(NC(=O)C(C)C)cc3)CCCCC2)CC1,-1%,-4%,-21%,3%,i,3%
O=C1NC(=NC2CCCC2)C2(CCN(CC3CC3)CC2)N1c1cc(F)cc(F)c1,x,2%,2%,32µM*,x,1%
COc1ccc(C(=O)N2C[C@@H]3C[C@H](C2)c2c(NS(=O)(=O)c4ccccc4)ccc(=O)n2C3)cc1,2%,1%,40%,2%,i,-6%
COCCCNC(=O)C(NC(=O)c1ccccc1C)C1CCN(C(=O)c2cccs2)CC1 (configuration not stated),1%,i,32%,1%,i,9%
Cc1ccc(-n2cccc2CC(=O)NC2CCCC2)cc1,2%,-18%,9%,-19%,i,-5%
O=C(C[C@@H]1CCNC[C@@H]1Cc1cc(CSc2ccccc2)on1)NCc1ccc(F)cc1,-3%,u,-12%,u,i,-14%

# High-throughput results as filed in PubChem BioAssay.
